We go through ten molecules from PubChem BioAssay AID1789 (The Scripps Research Institute Molecular Screening Center, 2009).

The campaign covered roughly 290,000 compounds. About 2,700 (0.93%) were called active. Shown is part of a subset that was picked to be rich in actives. Values without a mark were called inactive.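 The calls were made as follows: active = inhibition above the screen-wide mean plus 3 SD, computed separately per campaign (cut at about 16% in these data); inactive = the rest.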

The assay concerns Heat shock protein HSP 90 (rabbit reticulocyte lysate; luciferase refolding). As to the kind of experiment: HSP90 inhibitors, primary screen, cell lysate, luminescence (AID 1789).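 Also: 0% = DMSO wells and 100% = 60 µM geldanamycin wells; inhibitors lower the luminescence because luciferase stays unfolded.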 The settings on record: 3 h, at 5.6 µM, active compounds read high.
By inhibition is commonly meant the drop in the measured response relative to a control, in per cent. For the molecule `CC(C)CN1CCN(Cc2ccccc2C(F)(F)F)CC1CCO` (stereo not given), the inhibition was -3.13%.
The same measure for `COc1cccc(-c2nc3ccc(N4CCN(C)CC4)cc3[nH]2)c1`: 60.8% (active).
In the case of `O=c1c2ccccc2nc(/C=C/c2ccc(F)cc2)n1-c1ccccc1O`, the inhibition is -2.14%.
Consider `O=c1c2ccccc2nc(-c2ccco2)n1-c1ccc(Br)cn1`, for which the inhibition is -1.12%.
For the molecule `O=C(NC(c1ccc(Cl)cc1)P(=O)(Oc1ccccc1)Oc1ccccc1)OCc1ccccc1` (stereo not given), the inhibition is 1.96%.
The same measure for `CC1=CC(=Cc2sc3ccccc3[n+]2C)C=C(C)O1`: 0.85%.
The same measure for `CN(c1ccccc1)c1ccc([N+](=O)[O-])c2nonc12`: 3.91%; for `O=c1c2ccccc2nc(/C=C/c2ccco2)n1-c1ccccc1O`: 19.4% (active).
In the case of `Cc1nc2ccc(N3CCN(C)CC3)cc2nc1C`, the inhibition was 1.77%.
In the case of `CN1CCN(c2cc(N3CCNCC3)ccc2[N+](=O)[O-])CC1`, the inhibition was -3.02%.
